Compounds without any hit were thinned out: in the full panel of roughly 83,000, 20% have a hit.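 Each cell line was grown in a 96-well plate and treated with one concentration of compound for 48 hours. Values below 10 were considered active.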 Active and inactive are the calls of the source.
Legend:
Assay in all cases: NCI-60 one-dose screen, 48 h (100 = growth as untreated, 0 = no growth, -100 = all killed)
Conditions in all cases: 10 µM
NCI-H23 lung = tested on: NCI-H23 lung
NCI-H226 lung = tested on: NCI-H226 lung
NCI-H322M lung = tested on: NCI-H322M lung
HOP-62 NSCLC = tested on: HOP-62 NSCLC
NCI-H460 lung = tested on: NCI-H460 lung
HOP-92 NSCLC = tested on: HOP-92 NSCLC
NCI-H522 lung = tested on: NCI-H522 lung
A549/ATCC NSCLC = tested on: A549/ATCC NSCLC
786-0 renal = tested on: 786-0 renal
COLO 205 colon = tested on: COLO 205 colon

Measured: growth

CCCCCCCCCCSC(=N)N (tested in a mixture with another compound)
inactive: NCI-H23 lung 80% | NCI-H226 lung 94.2% | NCI-H322M lung 105% | HOP-62 NSCLC 77.3% | NCI-H460 lung 52.5% | HOP-92 NSCLC 41.8% | NCI-H522 lung 53.7% | A549/ATCC NSCLC 75.3% | 786-0 renal 52.4%

Cc1ccc(S(=O)(=O)N2CCc3ccccc3CC2)cc1
inactive: NCI-H23 lung 54.5% | NCI-H226 lung 54.3% | NCI-H322M lung 99% | HOP-62 NSCLC 97.9% | NCI-H460 lung 90.8% | HOP-92 NSCLC 71.9% | NCI-H522 lung 74.1% | A549/ATCC NSCLC 72.1% | 786-0 renal 79.3%

CC1(C)CC(=O)c2c(nc3ccc(Cl)cc3c2-c2ccccc2)C1
inactive: NCI-H23 lung 89.9% | NCI-H226 lung 97.6% | NCI-H322M lung 103% | HOP-62 NSCLC 92.1% | NCI-H460 lung 90.1% | HOP-92 NSCLC 45.6% | NCI-H522 lung 73% | A549/ATCC NSCLC 95.7% | 786-0 renal 101%

COc1ccc(C2=Cc3ccc(OC(C)=O)cc3OC2)cc1
inactive: NCI-H23 lung 95.9% | NCI-H226 lung 91.1% | NCI-H322M lung 92.3% | HOP-62 NSCLC 109% | NCI-H460 lung 103% | HOP-92 NSCLC 91.8% | NCI-H522 lung 75.4% | A549/ATCC NSCLC 88.3% | 786-0 renal 100%

C=CCOc1ccc2c(c1)CC[C@@H]1[C@@H]2CC[C@]2(C)C(=O)/C(=N/O)C[C@@H]12
active: HOP-92 NSCLC -5.15%
inactive: NCI-H23 lung 60.1% | NCI-H226 lung 76.2% | NCI-H322M lung 50.9% | HOP-62 NSCLC 56.7% | NCI-H460 lung 64% | NCI-H522 lung 44.5% | A549/ATCC NSCLC 58.5% | 786-0 renal 47.3% | COLO 205 colon 40.8%

CCSc1nc2c([nH]1)c(=O)n(C)c(=S)n2C
inactive: NCI-H23 lung 98.6% | NCI-H226 lung 117% | NCI-H322M lung 117% | HOP-62 NSCLC 98% | NCI-H460 lung 107% | HOP-92 NSCLC 103% | NCI-H522 lung 102% | A549/ATCC NSCLC 107% | 786-0 renal 100% | COLO 205 colon 106%

O=C(Cn1ccc(=O)[nH]c1=O)c1ccc([N+](=O)[O-])o1
active: NCI-H522 lung -91.7%
inactive: NCI-H23 lung 108% | NCI-H226 lung 103% | NCI-H322M lung 120% | HOP-62 NSCLC 118% | NCI-H460 lung 100% | HOP-92 NSCLC 136% | A549/ATCC NSCLC 109% | 786-0 renal 108%

CCOC(=O)CNC(=O)Nc1ccc(Oc2ccc(NC(=O)NCC(=O)OCC)cc2)cc1
inactive: NCI-H23 lung 104% | NCI-H226 lung 98.8% | NCI-H322M lung 96.3% | HOP-62 NSCLC 96.1% | NCI-H460 lung 101% | HOP-92 NSCLC 92.2% | NCI-H522 lung 96.2% | A549/ATCC NSCLC 90.6% | 786-0 renal 105% | COLO 205 colon 105%

CC(CNC(Cc1ccccc1)c1ccccc1)NC(Cc1ccccc1)c1ccccc1 (stereo unspecified)
inactive: NCI-H23 lung 30.3% | NCI-H226 lung 34.8% | NCI-H322M lung 77.7% | HOP-62 NSCLC 39.9% | A549/ATCC NSCLC 46.8% | 786-0 renal 50.2%
active: NCI-H460 lung 8.03% | HOP-92 NSCLC -0.172% | NCI-H522 lung 9.37%

COc1ccc(-c2[nH]ncc2/C=C/c2cc(C(F)(F)F)[nH]c(=O)n2)cc1
inactive: NCI-H23 lung 99.4% | NCI-H226 lung 96.9% | NCI-H322M lung 98.1% | HOP-62 NSCLC 96% | NCI-H460 lung 110% | HOP-92 NSCLC 59.3% | NCI-H522 lung 75.7% | A549/ATCC NSCLC 104% | 786-0 renal 89.8%

COc1ccc(-c2nsc3c2NC(=O)CC3c2cccc(Cl)c2)cc1 (stereo unspecified)
active: HOP-92 NSCLC -2.09% | NCI-H522 lung -6.59%
inactive: NCI-H23 lung 46.9% | NCI-H226 lung 75% | NCI-H322M lung 36% | HOP-62 NSCLC 27.8% | NCI-H460 lung 13.3% | A549/ATCC NSCLC 30.2% | 786-0 renal 46.4%

COc1ccc(-c2nsc3c2NC(=O)CC3c2ccc(Cl)cc2)cc1 (stereo unspecified)
inactive: NCI-H23 lung 83.9% | NCI-H226 lung 84.4% | NCI-H322M lung 83.5% | HOP-62 NSCLC 92.6% | NCI-H460 lung 94.8% | HOP-92 NSCLC 73.3% | NCI-H522 lung 68.1% | A549/ATCC NSCLC 76.6% | 786-0 renal 84.2%

CCN1CCN(c2nc(NNC(=O)c3cccc(OC)c3)nc(N3CCN(C(c4ccccc4)c4ccccc4)CC3)n2)CC1
inactive: NCI-H23 lung 78.5% | NCI-H226 lung 94.5% | NCI-H322M lung 89.7% | HOP-62 NSCLC 87.1% | HOP-92 NSCLC 42.8% | NCI-H522 lung 97% | A549/ATCC NSCLC 65.3% | 786-0 renal 72.8%
active: NCI-H460 lung -9.84%

O=C(Nc1cccc(Cl)c1)Nc1cc2ncncc2cc1OCc1cccc(F)c1
active: HOP-62 NSCLC -4.3% | NCI-H460 lung 4.36% | HOP-92 NSCLC -4.78% | NCI-H522 lung -8.47% | A549/ATCC NSCLC 2.26%
inactive: NCI-H23 lung 20.6% | NCI-H226 lung 37.1% | NCI-H322M lung 15.5% | 786-0 renal 39%

COc1ccc(-c2nnc(SC/C(=N\O)c3ccccc3)o2)cc1
inactive: NCI-H23 lung 89.3% | NCI-H226 lung 95.5% | NCI-H322M lung 113% | HOP-62 NSCLC 97.7% | NCI-H460 lung 98.8% | HOP-92 NSCLC 98.4% | NCI-H522 lung 71.4% | A549/ATCC NSCLC 107% | 786-0 renal 97.2%

Cc1ccc(S(=O)(=O)Oc2ccccc2-c2ccccc2)cc1
inactive: NCI-H23 lung 47.2% | NCI-H226 lung 53.5% | NCI-H322M lung 47.9% | HOP-62 NSCLC 42% | HOP-92 NSCLC 33% | NCI-H522 lung 15% | A549/ATCC NSCLC 42.4% | 786-0 renal 38.4%
active: NCI-H460 lung 9.27%

COc1cc2ccnc(C=O)c2cc1OC
inactive: NCI-H23 lung 83.5% | NCI-H226 lung 101% | NCI-H322M lung 87.5% | HOP-62 NSCLC 89.7% | NCI-H460 lung 107% | HOP-92 NSCLC 51.2% | NCI-H522 lung 68.4% | A549/ATCC NSCLC 101% | 786-0 renal 99.9% | COLO 205 colon 92.9%

N#Cc1ccc(-n2cnc(NC(=O)[C@H]3CCN(C#N)C3)c2)cc1
active: NCI-H522 lung -37.8%
inactive: NCI-H23 lung 19.8% | NCI-H226 lung 26.4% | NCI-H322M lung 43.5% | HOP-62 NSCLC 23% | NCI-H460 lung 15.3% | HOP-92 NSCLC 42% | A549/ATCC NSCLC 23.8% | 786-0 renal 23.7%

CCc1ccc(-c2nnc(COc3ccc(-c4nc5ccccc5[nH]4)cc3OC)o2)cc1
inactive: NCI-H23 lung 72.4% | NCI-H226 lung 81.4% | NCI-H322M lung 96.9% | HOP-62 NSCLC 83.2% | NCI-H460 lung 45.5% | HOP-92 NSCLC 79% | NCI-H522 lung 91.6% | A549/ATCC NSCLC 60.3% | 786-0 renal 22.3%

O=S(=O)(NC1c2ccccc2Oc2ccccc21)c1cc(Cl)ccc1Cl
inactive: NCI-H23 lung 97.6% | NCI-H226 lung 83.4% | NCI-H322M lung 90% | HOP-62 NSCLC 89.4% | NCI-H460 lung 105% | HOP-92 NSCLC 60.2% | NCI-H522 lung 29.5% | A549/ATCC NSCLC 97.1% | 786-0 renal 84.6%

COc1cc(CSc2nc3ccc(C)cc3c(=O)n2-c2ccccc2)cc(OC)c1OC
inactive: NCI-H23 lung 22% | NCI-H226 lung 48.3% | NCI-H322M lung 47.4% | HOP-62 NSCLC 37.8% | NCI-H460 lung 20.2% | HOP-92 NSCLC 67.9% | A549/ATCC NSCLC 39.3% | 786-0 renal 37.6%
active: NCI-H522 lung 8.32% | COLO 205 colon -24.2%

COc1ccc(C2=NNC(c3sc(Cl)nc3Cl)C2)cc1 (stereo unspecified)
active: NCI-H522 lung 9.05%
inactive: NCI-H23 lung 93.7% | NCI-H226 lung 54.4% | NCI-H322M lung 90.3% | HOP-62 NSCLC 72.5% | NCI-H460 lung 103% | HOP-92 NSCLC 75.2% | A549/ATCC NSCLC 94.7% | 786-0 renal 99.2%

CC(=O)c1c(O)cc2c3c1OC(C)(C)C1CCC(C)(CC31)O2 (stereo unspecified)
inactive: NCI-H23 lung 100% | NCI-H226 lung 85.8% | NCI-H322M lung 98% | HOP-62 NSCLC 106% | NCI-H460 lung 108% | HOP-92 NSCLC 92% | NCI-H522 lung 102% | A549/ATCC NSCLC 98.1% | 786-0 renal 104%

O=C(c1ccccc1)C(Sc1ccccc1)c1ccccc1 (stereo unspecified)
inactive: NCI-H23 lung 76.4% | NCI-H226 lung 94% | NCI-H322M lung 108% | HOP-62 NSCLC 93% | NCI-H460 lung 67.8% | HOP-92 NSCLC 67.2% | NCI-H522 lung 62.4% | A549/ATCC NSCLC 92% | 786-0 renal 104%

COc1cc(-c2cc(/C=C/C(C)=O)[nH]n2)cc(OC)c1OC
inactive: NCI-H23 lung 87.7% | NCI-H226 lung 81.7% | NCI-H322M lung 79.4% | HOP-62 NSCLC 84.2% | NCI-H460 lung 95.2% | HOP-92 NSCLC 74.9% | A549/ATCC NSCLC 86.2% | 786-0 renal 84.5%
active: NCI-H522 lung -66%

CCn1nc(-c2ccc(C(=O)OC)cc2)nc2c(=O)n(C)c(=O)nc1-2
inactive: NCI-H23 lung 104% | NCI-H226 lung 33.5% | NCI-H322M lung 45.4% | NCI-H460 lung 47.8% | NCI-H522 lung 77% | A549/ATCC NSCLC 35.8%
active: HOP-62 NSCLC -1.34% | HOP-92 NSCLC -13.1% | 786-0 renal -18.7%

COc1cccc(-c2nnc(COc3ccc(-c4nc5ccccc5[nH]4)cc3OC)o2)c1
inactive: NCI-H23 lung 92.7% | NCI-H226 lung 105% | NCI-H322M lung 97.6% | HOP-62 NSCLC 108% | NCI-H460 lung 96.5% | HOP-92 NSCLC 93.8% | NCI-H522 lung 96.7% | A549/ATCC NSCLC 97.1% | 786-0 renal 96.2%

O=[N+]([O-])C1CC2C=CC1C2 (stereo unspecified)
inactive: NCI-H23 lung 100% | NCI-H226 lung 94.9% | NCI-H322M lung 91.1% | HOP-62 NSCLC 93.3% | NCI-H460 lung 108% | HOP-92 NSCLC 110% | NCI-H522 lung 101% | A549/ATCC NSCLC 92.3% | 786-0 renal 90.4%

C/C(=N\NC(=O)c1sc(=S)n(C)c1N)c1cc2ccccc2o1
inactive: NCI-H23 lung 71.6% | NCI-H226 lung 73.9% | NCI-H322M lung 45.4% | HOP-62 NSCLC 69.4% | NCI-H460 lung 37.2% | HOP-92 NSCLC 58.8% | NCI-H522 lung 36.2% | A549/ATCC NSCLC 45.4% | 786-0 renal 57.3% | COLO 205 colon 107%

COc1ccc(-c2cc(/C=C3\C(=O)Nc4cc(Cl)ccc43)[nH]n2)cc1OC
inactive: NCI-H23 lung 92.9% | NCI-H226 lung 80.8% | NCI-H322M lung 89.8% | HOP-62 NSCLC 75% | NCI-H460 lung 62.9% | HOP-92 NSCLC 81.7% | NCI-H522 lung 46% | A549/ATCC NSCLC 75.7% | 786-0 renal 105%

Source: PubChem BioAssay (NCI)
